Screening data (PubChem)
An excerpt weighted towards active compounds, which were near 11% of everything screened.
HEK cytotox: Cytotoxic Profiling in HEK 293 Cell Line of Diverse Libraries Using Quantitative High-Throughput Screening | HEK 293 viability, ATP luminescence (CellTiter-Glo), 48-72 h | Potency, µM (series often up to 115 µM), most hits filed as inhibitors | hit rate 6.6% among 94,000 | AID 1345083, 2018; also: nearly all actives have a fitted effect of over 60% in size
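Pintool-delivered compounds were incubated with HEK 293 cells (250 cells/well) at 37 degree Celsius for 48 or 72 hr. ATP-dependent luminescence (CellTiter-Glo) then reported remaining viable cells.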
NPR1 antag: Natriuretic polypeptide receptor (hNpr1) antagonism - Primary qHTS | Atrial natriuretic peptide receptor 1 (Homo sapiens), P16066 | HEK293 hNpr1 GloSensor cGMP, ANP-stimulated luminescence | Potency, µM (doses to about 46.3 µM), most hits filed as inhibitors | hit rate 1.6% among 76,000 | AID 1347048, 2019; calls by dose curve; also: nearly all actives have a fitted effect of over 60% in size
Target sequence (P16066 whole entry, looked up): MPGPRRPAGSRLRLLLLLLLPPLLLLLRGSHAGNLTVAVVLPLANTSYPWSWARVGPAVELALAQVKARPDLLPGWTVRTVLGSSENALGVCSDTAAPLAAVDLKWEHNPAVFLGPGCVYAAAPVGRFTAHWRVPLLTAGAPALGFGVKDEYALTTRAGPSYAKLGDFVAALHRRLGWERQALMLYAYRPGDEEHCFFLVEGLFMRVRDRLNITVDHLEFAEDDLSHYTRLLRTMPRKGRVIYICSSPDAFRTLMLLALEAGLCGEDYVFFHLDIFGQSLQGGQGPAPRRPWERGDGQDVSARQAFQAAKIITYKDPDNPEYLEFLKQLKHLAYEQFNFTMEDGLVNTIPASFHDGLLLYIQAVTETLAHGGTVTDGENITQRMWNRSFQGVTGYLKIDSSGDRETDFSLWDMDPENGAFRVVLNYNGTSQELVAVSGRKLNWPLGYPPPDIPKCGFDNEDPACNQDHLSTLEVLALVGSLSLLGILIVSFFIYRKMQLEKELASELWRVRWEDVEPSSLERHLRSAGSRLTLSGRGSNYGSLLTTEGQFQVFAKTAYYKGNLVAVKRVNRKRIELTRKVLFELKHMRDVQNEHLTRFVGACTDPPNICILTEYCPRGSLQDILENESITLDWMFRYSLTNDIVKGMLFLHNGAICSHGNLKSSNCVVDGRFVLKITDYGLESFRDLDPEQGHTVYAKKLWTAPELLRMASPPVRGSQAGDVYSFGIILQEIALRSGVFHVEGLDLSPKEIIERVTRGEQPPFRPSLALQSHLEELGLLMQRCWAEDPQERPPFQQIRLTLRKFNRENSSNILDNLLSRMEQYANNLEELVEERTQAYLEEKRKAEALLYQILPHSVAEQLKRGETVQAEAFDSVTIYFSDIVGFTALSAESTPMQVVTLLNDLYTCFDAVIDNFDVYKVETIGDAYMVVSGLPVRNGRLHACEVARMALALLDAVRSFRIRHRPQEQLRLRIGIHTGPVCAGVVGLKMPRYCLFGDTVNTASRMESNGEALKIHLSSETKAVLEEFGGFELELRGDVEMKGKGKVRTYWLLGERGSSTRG
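HEK293 cells stably expressing human Npr1 and cGMP GloSensor pGS-40F, loaded 2 h with 2% GloSensor reagent, given compound 30 min at room temperature. Luminescence read before and 20 min after 0.1 nM hNppA.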
3T3 cytotox: Cytotoxic Profiling in NIH 3T3 Cell Line of Diverse Libraries Using Quantitative High-Throughput Screening; NIH 3T3 viability, CellTiter-Glo ATP luminescence, 48-72 h; Potency, µM (doses to about 96.7 µM), usual class: inhibitors; hit rate 4.3% among 94,000; AID 1345082, 2018; also: nearly all actives have a fitted effect of over 55% in size
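Viability of NIH 3T3 cells after 48 or 72 hr compound treatment at 37 °C was assessed by CellTiter-Glo, with luminescence imaged following a 10 min room-temperature step.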
FLuc inh: Firefly luciferase inhibition profiling of diverse chemical library using quantitative high-throughput screening; Luciferin 4-monooxygenase (Photinus pyralis), P08659; purified P. pyralis luciferase, luminescence, biochemical; Potency, µM (series often up to 115 µM), usual class: inhibitors; hit rate 2.5% among 76,000; also: nearly all actives have a fitted effect of over 65% in size
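Luminescence read by CCD imaging after purified firefly luciferase (10nM final) was added to substrate buffer holding 10uM D-luciferin and 10uM ATP, pH 7.5, pre-dosed with compound.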
A number is an active result; - = inactive; ? = inconclusive; . = no result given; ! = repeats disagree. Unless noted, calls follow the shape of the dose curve; as a rule, active = well fitted curve in the direction sought with a large enough effect; inconclusive = small, poorly fitted or top-dose-only effect, or another doubt; inactive = no such curve, though single readings can be large; an effect the other way counts as inactive or inconclusive.

SMILES	HEK cytotox	NPR1 antag	3T3 cytotox	FLuc inh
c1cc(-c2noc(C3CCOCC3)n2)ccc1OC1CNC1	-	-	-	?
O=c1n(-c2ccc(Cl)cc2)nc2n1CCN(Cc1cccc3ccccc13)C2	-	.	-	.
CCN1C(=O)CCc2cc(NC(=O)CC(C)C)ccc21	-	-	-	-
O=C(NC1CC1)c1ccccc1OC1CN(Cc2cc(F)c(F)c(F)c2)C1	?	-	?	-
CCNC(=O)N1CCc2c(sc3ncnc(NCC)c23)C1	-	-	-	-
COCCNc1ncc(-c2cccc(OC)c2)c2c1OCC2	?	-	?	18µM
CS(=O)(=O)N1CC2(CCCN2C2COC2)Cc2ccccc21 (configuration not stated)	-	.	-	.
COc1ccc(-c2nc(C)nc3c2CN(C(=O)C2CCCC2)CC3)cc1	-	.	?	.
Cc1noc2c(NCc3ccncc3)cc(-c3ccc(Cl)cc3)nc12	?	-	44.7µM	-
COc1ccc(CC(=O)N2CCC(Oc3nccnc3N(C)C)C2)cc1 (configuration not stated)	-	-	-	?
COC(=O)N1CCc2nc(-c3ccc(OC)cc3)nc(-c3ccccc3)c2C1	?	-	?	-
O=C1CC(c2noc(-c3cc(F)cc(F)c3)n2)CN1c1ccc(F)cc1 (configuration not stated)	?	-	?	-
COc1ccc(CN2CCNc3cc(-c4ccccc4)ncc3C2)cc1O	89.1µM	-	?	-
O=C(Cc1ccccc1)N1CCC2(CC1)CC(c1cccc(C(F)(F)F)c1)=NO2	44.7µM	.	?	.
O=C1Nc2ccc(-c3cccc(C(F)(F)F)c3)cc2C(=O)N2CCN(C(=O)c3ccco3)C[C@@H]12	40µM	-	?	-
O=C1COc2ccc(-c3ccsc3)nc2CN1Cc1ccccc1F	100µM	-	?	-
Cc1csc(NC(=O)c2cnc3c(c2)N([S+](=O)([O-])c2cccnc2)CCC3)n1	-	-	100µM	-
CC(=O)NCCC(=O)N1Cc2ccccc2CC2(CCCCN2CC2CCNCC2)C1 (configuration not stated)	-	.	-	.
Cc1nn(-c2ccccc2)c2c1C(C(C)C)N(C1CCN(C(=O)C(C)(C)C)C1)C2=O (configuration not stated)	89µM	.	?	.
COc1ccc(Nc2ccnc(N3CCN(C(=O)c4ccccc4F)CC3)n2)cc1	?	.	35µM	.
CC1=C[C@@H](CNCCN2CCOCC2)[C@H](C(C)C)C[C@H]1Cc1nnc(-c2ccc(C)cc2)o1	40µM	-	35µM	-
COc1ccc(CC(=O)N2CCCN(c3ccc4nnc(C5CC5)n4n3)CC2)cc1	-	.	-	.
O=C(c1ccc(F)cc1)N1CCN(C(=O)c2nnn3c2COC(c2ccc(Cl)cc2)C3)CC1 (configuration not stated)	39.8µM	-	?	-
COc1ccccc1Nc1ccnc(N2CCC[C@H]2C(=O)NCCSC)n1	-	.	-	.
CC1(C(=O)NCc2cnccn2)CCc2cnc(NCc3ccccc3)nc21 (configuration not stated)	-	-	50µM	-
SMILES	HEK cytotox	NPR1 antag	3T3 cytotox	FLuc inh
COc1ccc(C(=O)N2CCC[C@H](n3c(=O)n(C)c4cccnc43)C2)cn1	-	.	-	.
O=C(c1ccc2ccccc2n1)N1CCC(n2cc(-c3nc(-c4ccccc4)no3)nn2)C1 (configuration not stated)	?	?	?	28µM
Cc1noc(C)c1-c1cnc(Nc2cccc(C(F)(F)F)c2)c2c1CCO2	63µM	-	?	?
COc1ccc2[nH]c3c(c2c1)CCNC31CCN(C(=O)Cn2c(=O)oc3ccccc32)CC1	?	-	-	-
CC1=C[C@@H](CNC(=O)CCC(=O)O)[C@H](C(C)C)C[C@H]1Cc1nc2ccc(Cl)cc2[nH]1	-	-	-	-
CC(=O)Nc1cccc(-c2cnc3n[nH]c(-c4sccc4C)c3n2)c1	31.6µM	?	?	?
O=C(NC1CCN(c2cc(-c3ccccc3)[nH]n2)C1)c1ccc2cc[nH]c2c1 (configuration not stated)	?	-	?	-
O=C(c1ccc(C(F)(F)F)cc1)N1CCC2(CC1)CNc1ccccc1[S+](=O)([O-])N2	50µM	-	-	-
CC(C)N(Cc1cnn(C)c1)Cc1cn(Cc2ccccc2)nc1-c1ccc2c(c1)OCO2	-	-	-	-
COc1ccc(CC(=O)N2CCN(c3nccc(Nc4ccc(OC)cc4)n3)CC2)cc1	?	.	-	.
Cc1nc(C)c(C(=O)N2CC(Oc3ccccc3-c3nc(C4CC4)no3)C2)s1	89µM	-	?	-
COc1ccc(-c2noc(CCCC(=O)N3CCC(c4nc(C5CCOCC5)no4)C3)n2)cc1OC (configuration not stated)	?	-	?	-
COc1ccc(-c2nnc(C[C@@H]3C[C@@H](C(C)C)[C@H](CNC(=O)c4cnccn4)C=C3C)o2)cc1	?	-	-	-
CC(=O)Nc1cccc(-c2cnc3n[nH]c(-c4ccccc4C)c3n2)c1	70.8µM	-	44.7µM	-
Cc1c(-c2ccc(F)cc2)[nH]c2ccc(CNC(=O)CCN3CCCO3)cc12	32µM	?	?	25µM
COc1ccc(-c2ccnc(N[C@H]3CO[C@H]4[C@@H]3OC[C@@H]4NC(=O)Nc3cccc(C(F)(F)F)c3)n2)cc1	39.8µM	-	39.8µM	-
O=C1N(c2ccccc2)c2ccccc2C12CCN(Cc1cncs1)C2 (configuration not stated)	?	.	-	.
OC(c1cccc(C(F)(F)F)c1)c1nc(Nc2cccnc2)n[nH]1 (configuration not stated)	?	-	-	-
CCOc1cccc(CN2CCOc3ccc(C(=O)NCc4ccccc4F)cc3C2)c1	?	-	?	-
COc1ccccc1-n1c(=O)c(C(=O)Nc2ccccc2Cl)nc2cccnc21	-	.	-	.
CNC(=O)N1CCC(C2CCN(C(=O)CCCc3ccccc3)C2)CC1 (configuration not stated)	-	-	-	25µM
CC1=C[C@@H](CNCCN(C)C)[C@H](C(C)C)C[C@H]1Cc1nnc(-c2ccc(C)cc2)o1	35µM	-	35µM	-
Cc1cccc(NC(=O)Cn2ccn3nc(-c4ccccc4)c(CO)c3c2=O)c1C	89µM	-	?	-
Cc1nn(-c2ccc(C(F)(F)F)cc2)c(C)c1[C@@H]1C=C[C@@H](NC(=O)CSCC(=O)O)C1	?	-	-	-
Cc1cccc(C2c3cc(OCc4nc(C(=O)NC(C)C)co4)ccc3CCN2C(=O)C2CC2)c1 (configuration not stated)	18µM	-	14µM	-
COc1ccc(CCNC(=O)CNC(=O)c2cccc(-c3ccsc3)c2)cc1	?	.	-	.
CN1C(=O)CCC2(CNC(=O)c3cccc4nccnc34)CCCC=C12 (configuration not stated)	79µM	-	?	-
COCC1CN(Cc2cnn(C(C)C)c2)CC12CCNCC2 (configuration not stated)	-	-	-	-
